Test results from PubChem BioAssay (Tox21).
Results filed as inconclusive are left out. Where a call stands in place of a potency, no number is given. Active and inactive are the calls of the source. Unless noted, calls follow the shape of the dose curve; as a rule, active = well fitted curve in the direction sought with a large enough effect in the repeat runs; inconclusive = weak or mixed curves; inactive = no such curve, though single readings can be large; an effect the other way counts as inactive or inconclusive.

Legend:
[1] = qHTS assay to identify small molecule antagonists of the retinoid acid receptor (RAR) signaling pathway - cell viability counter screen (AID 1159551); also: nearly all actives have a fitted effect of over 35% in size; also: potency is read from the fitted curve at half-maximal effect
Summary of the method: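 In this counter screen, the RARE-luciferase line C3RL4 was exposed for 6 h at 37 C and 5% CO2 to compounds with retinol at 1 uM final. Cellular ATP, read by luminescence, served as the viability measure.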

[2] = qHTS assay to identify small molecule antagonists of the retinoic acid receptor (RAR) signaling pathway (AID 1159552; also: nearly all actives have a fitted effect of over 50% in size; also: potency is read from the fitted curve at half-maximal effect)
Summary of the method: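 Luminescent RARE reporter read-out in C3RL4 cells: 6 hr co-treatment at 37 C of test compounds with retinol at 1 uM final. Cells plated overnight beforehand; luciferase reagent incubated 30 min at room temperature before reading.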

[3] = qHTS assay to identify small molecule agonists of the retinoic acid receptor (RAR) signaling pathway (AID 1159553); details: C3RL4 RARE luciferase reporter, agonist, 6 h; activation: at 73.3 µM (top of the series); also: potency is read from the fitted curve at half-maximal effect
Summary of the method: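 In this cell-based screen, 1,000 C3RL4 cells per well were cultured overnight, dosed with test chemicals in DMSO for 6 hr, and assessed for RARE luciferase luminescence.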

[4] = qHTS assay to identify small molecule antagonists of the estrogen related receptor (ERR) signaling pathway from Tox21 library - cell viability counter screen (AID 1224834); also: nearly all actives have a fitted effect of over 30% in size; also: potency is read from the fitted curve at half-maximal effect
Summary of the method: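 Counter screen run in ERR cells (2,000 cells/well): cells pre-incubated 6 h, then treated with compounds for 17.5 h at 37 C. Fluorescence was read 30 min after CellTiter-Fluor addition.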

[5] = qHTS assay to identify small molecule agonists of the constitutive androstane receptor (CAR) signaling pathway - cell viability counter screen (AID 1224836); also: nearly all actives have a fitted effect of over 45% in size; also: potency is read from the fitted curve at half-maximal effect
Summary of the method: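 Cell viability multiplexed with the CAR agonist screen: CellTiter-Fluor fluorescence after 23 hr at 37 C. HepG2-CYP2B6-hCAR cells got compounds at 15 concentrations with PK11195 at 0.75 uM final.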

[6] = qHTS assay to identify small molecule antagonists of the constitutive androstane receptor (CAR) signaling pathway - cell viability counter screen (AID 1224837); also: nearly all actives have a fitted effect of over 45% in size; also: potency is read from the fitted curve at half-maximal effect
Summary of the method: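 CITCO at 50 nM final was added alongside compounds (15 concentrations) to double-stable hCAR/CYP2B6-2.2kb HepG2 cells. Following 23 hr at 37 C, cell viability was quantified by CellTiter-Fluor fluorescence intensity.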

[7] = target: Nuclear receptor subfamily 1 group I member 3 (Homo sapiens) (UniProt Q14994); test: qHTS assay to identify small molecule agonists of the constitutive androstane receptor (CAR) signaling pathway (AID 1224839); also: nearly all actives have a fitted effect of over 15% in size; also: potency is read from the fitted curve at half-maximal effect
Summary of the method: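 Luminescent ONE-Glo read-out after 24 hr, 37 C exposure of double-stable HepG2-CYP2B6-hCAR reporter cells to a 15-point compound series, in the presence of 0.75 uM PK11195 (final).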

[8] = qHTS assay to identify small molecule antagonists of the estrogen related receptor signaling pathway with the pleiotropic PPARgamma coactivator (PGC) from Tox21 10K library - cell viability counter screen (AID 1224840; active = well fitted cell-killing curve with a large enough effect in the repeat runs, not every such curve was filed as active; also: nearly all actives have a fitted effect of over 40% in size)
Summary of the method: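 Readout: fluorescence intensity from CellTiter-Fluor after 30 min at 37 C/5% CO2. Preceded by 17.5 h treatment of PGC/ERR cells with DMSO-dissolved compounds, added 6 h post-seeding.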

[9] = qHTS assay to identify small molecule agonists of the estrogen related receptor signaling pathway with the pleiotropic PPARgamma coactivator (PGC) from Tox21 10K library (AID 1224842); also: nearly all actives have a fitted effect of over 15% in size
Summary of the method: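 Luminescence from One-Glo (30 min, room temperature) measured after PGC/ERR cells had 18 h at 37 C with pinned compound (23 nL in DMSO). Cells had been seeded at 2,000 per well and pre-incubated 6 h.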

[10] = qHTS assay to identify small molecule agonists of the RXR signaling pathway - cell viability counter screen (AID 1159529); also: nearly all actives have a fitted effect of over 50% in size; also: potency is read from the fitted curve at half-maximal effect
Summary of the method: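 CellTiter-Glo luminescence gave viability in the wells also read for beta-lactamase. Cells (RXR-alpha-UAS-bla HEK 293T, 2% charcoal-stripped FBS medium) had 5 hr plating, then 16 hr compound exposure at 37 C; tetraoctyl ammonium bromide served as positive control.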

[11] = target: Luciferin 4-monooxygenase (Photinus pyralis) (UniProt P08659); test: qHTS assay to identify small molecule inhibitors of firefly luciferase (AID 1224835); also: nearly all actives have a fitted effect of over 25% in size
Summary of the method: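 Inhibition of purified Photinus luciferase is measured by luminescence. Substrate levels (D-luciferin, ATP) sit at their KM values. Each compound is tested in a concentration series.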

[12] = target: Nuclear receptor subfamily 1 group I member 3 (Homo sapiens) (UniProt Q14994); test: qHTS assay to identify small molecule antagonists of the constitutive androstane receptor (CAR) signaling pathway (AID 1224838); also: nearly all actives have a fitted effect of over 40% in size
Summary of the method: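 Inhibition of CITCO-driven (50 nM final) CYP2B6 reporter expression is measured in HepG2 cells stably carrying hCAR. Fifteen compound concentrations are applied for 24 h at 37 C, followed by luciferase luminescence.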

[13] = qHTS assay to identify small molecule antagonists of the estrogen related receptor (ERR) signaling pathway - cell viability counter screen (AID 1224818)
Summary of the method: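 Viability of ERR cells, CellTiter-Fluor fluorescence; 17.5 h compound exposure at 37 C, DMSO vehicle; 30 min reagent incubation at 37 C/5% CO2.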

[14] = qHTS assay to identify small molecule agonists of the estrogen related receptor (ERR) signaling pathway (AID 1224820)
Summary of the method: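 Following a 6 h settling period, 2,000 ERR cells per well receive DMSO-dissolved compounds by pin tool and incubate 18 h at 37 C; agonist activity is scored from One-Glo luminescence read 30 min post-addition.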

[15] = qHTS assay to identify small molecule antagonists of the estrogen related receptor signaling pathway with the pleiotropic PPARgamma coactivator (PGC) cell viability counter screen (AID 1224822)
Summary of the method: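 17.5 h compound treatment of PGC/ERR cells at 37 C; readout CellTiter-Fluor fluorescence; run alongside the PGC/ERR antagonist screen to flag cytotoxic compounds.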

[16] = qHTS assay to identify small molecule agonists of the estrogen related receptor signaling pathway with the pleiotropic PPARgamma coactivator (PGC) (AID 1224823)
Summary of the method: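 In this quantitative high-throughput screen, an 18 h, 37 C treatment of PGC/ERR cells with compounds in DMSO preceded a One-Glo luminescence read taken after 30 min at room temperature.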

[17] = qHTS assay to identify small molecule antagonists of the estrogen related receptor (ERR) signaling pathway (AID 1224819;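 also: luminescence from an ERR-driven luciferase reporter measured with One-Glo reagent; nearly all actives have a fitted effect of over 50% in size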)
Summary of the method: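 Seed ERR cells 2,000/well; rest 6 h at 37 C/5% CO2; pin compounds in DMSO; incubate 18 h at 37 C; add One-Glo; wait 30 min at room temperature; measure luminescence.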

[18] = test system: estrogen-related receptor alpha (ERRalpha) with PGC-1alpha coactivator, human; test: qHTS assay to identify small molecule antagonists of the estrogen related receptor signaling pathway with the pleiotropic PPARgamma coactivator (PGC) (AID 1224821; calls by dose curve;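 also: lower luminescence signal means antagonism of PGC/ERR signalling; nearly all actives have a fitted effect of over 50% in size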)
Summary of the method: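 Screening used NTP's PGC/ERR cells, dosed via pin tool with compound in DMSO alongside positive and negative controls. After 18 h at 37 C, One-Glo reagent sat 30 min at room temperature before luminescence detection.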

[19] = qHTS assay to identify small molecule antagonists of the estrogen related receptor signaling pathway with the pleiotropic PPARgamma coactivator (PGC) from Tox21 10K library (AID 1224841; call rule not given here)
Summary of the method: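 One-Glo luminescence, measured after half an hour at room temperature, quantified reporter output of PGC/ERR cells. These had been plated at 2,000 per well, incubated 6 h, dosed with compounds in DMSO, then kept 18 h at 37 C.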

Luciferin 4-monooxygenase (Photinus pyralis), sequence (P08659 whole entry, looked up): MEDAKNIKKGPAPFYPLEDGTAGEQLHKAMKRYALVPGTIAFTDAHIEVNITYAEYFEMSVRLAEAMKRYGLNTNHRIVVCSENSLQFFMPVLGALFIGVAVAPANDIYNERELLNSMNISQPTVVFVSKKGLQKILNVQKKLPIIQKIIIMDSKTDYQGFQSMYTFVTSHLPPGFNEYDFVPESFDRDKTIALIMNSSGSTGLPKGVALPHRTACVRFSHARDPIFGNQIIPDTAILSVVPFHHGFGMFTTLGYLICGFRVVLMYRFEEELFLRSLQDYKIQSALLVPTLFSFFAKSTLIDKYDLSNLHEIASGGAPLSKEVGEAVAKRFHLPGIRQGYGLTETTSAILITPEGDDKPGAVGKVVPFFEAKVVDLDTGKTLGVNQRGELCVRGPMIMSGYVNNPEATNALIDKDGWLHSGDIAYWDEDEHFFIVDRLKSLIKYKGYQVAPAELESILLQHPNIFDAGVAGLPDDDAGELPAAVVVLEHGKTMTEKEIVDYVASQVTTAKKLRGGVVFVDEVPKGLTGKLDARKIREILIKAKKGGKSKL
Nuclear receptor subfamily 1 group I member 3 (Homo sapiens), sequence (Q14994 whole entry, looked up): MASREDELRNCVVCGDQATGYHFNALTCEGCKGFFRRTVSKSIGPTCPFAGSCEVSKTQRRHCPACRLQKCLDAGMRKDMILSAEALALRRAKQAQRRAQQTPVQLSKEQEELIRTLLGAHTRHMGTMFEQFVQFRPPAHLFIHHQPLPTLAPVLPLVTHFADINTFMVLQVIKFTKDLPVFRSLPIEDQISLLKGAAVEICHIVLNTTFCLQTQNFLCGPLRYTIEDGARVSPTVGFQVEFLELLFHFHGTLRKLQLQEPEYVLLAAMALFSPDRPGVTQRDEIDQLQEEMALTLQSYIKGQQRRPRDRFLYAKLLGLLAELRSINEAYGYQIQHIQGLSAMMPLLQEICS

## C=C(C)[C@@H]1CCC2=CCC[C@@H](C)[C@]2(C)C1
[1]
  Potency: inactive
[2]
  Potency: inactive
[3]
  Potency: inactive
[4]
  Potency: inactive
[5]
  Potency: inactive
[6]
  Potency: inactive
[7]
  Potency: inactive
[8]
  Potency: inactive
[9]
  Potency: inactive

## COC(=O)[C@H]1[C@H]2C[C@@H]3c4[nH]c5cc(OC)ccc5c4CCN3C[C@H]2C[C@@H](OC(=O)/C=C/c2ccc(O)c(OC)c2)[C@@H]1OC
[10]
  Potency: inactive
[1]
  Potency: inactive
[11]
  Potency: inactive
[6]
  Potency: inactive
[12]
  Potency: inactive
[7]
  Potency: inactive
[8]
  Potency: inactive
[9]
  Potency: inactive

## CCC(C)COC(=O)CC(C)C (stereo not given)
[1]
  Potency: inactive
[2]
  Potency: inactive
[3]
  Potency: inactive
[4]
  Potency: inactive
[11]
  Potency: inactive
[5]
  Potency: inactive
[6]
  Potency: inactive
[12]
  Potency: inactive
[7]
  Potency: inactive
[8]
  Potency: inactive

## Cc1ccc(CO)cc1
[1]
  Potency: inactive
[2]
  Potency: inactive
[3]
  Potency: inactive
[4]
  Potency: inactive
[11]
  Potency: inactive
[6]
  Potency: inactive
[12]
  Potency: inactive
[7]
  Potency: inactive
[8]
  Potency: inactive

## C[C@H]1c2cccc(O)c2C(O)=C2C(=O)[C@]3(O)C(O)=C(C(N)=O)C(=O)[C@@H](N(C)C)[C@@H]3[C@@H](O)[C@@H]21
[10]
  Potency: inactive
[1]
  Potency: inactive
[13]
  outcome: inactive
[14]
  outcome: inactive
[15]
  outcome: inactive
[16]
  outcome: inactive
[4]
  Potency: inactive
[11]
  Potency: inactive
[6]
  Potency: inactive
[12]
  Potency: inactive
[7]
  Potency: inactive
[8]
  Potency: inactive
[9]
  Potency: inactive

## CS(=O)(=O)c1ccc(-c2cn3ccccc3n2)cc1
[1]
  Potency: 11.9 µM (active)
[2]
  Potency: inactive
[3]
  Potency: 1.68 µM (active)
[4]
  Potency: inactive
[5]
  Potency: inactive
[12]
  Potency: inactive
[7]
  Potency: 2.11 µM (active)
[8]
  Potency: inactive

## CCOC(=O)c1ccc(C#Cc2ccc3c(c2)C(C)(C)CCS3)nc1
[10]
  Potency: inactive
[1]
  Potency: inactive
[4]
  Potency: inactive
[11]
  Potency: inactive
[5]
  Potency: inactive
[6]
  Potency: inactive
[8]
  Potency: inactive

## CC(C)=CCC1C(=O)N(c2ccccc2)N(c2ccccc2)C1=O
[10]
  Potency: inactive
[1]
  Potency: inactive
[2]
  Potency: inactive
[11]
  Potency: inactive
[6]
  Potency: inactive
[12]
  Potency: inactive
[7]
  Potency: inactive
[8]
  Potency: inactive

## OCCN1CCN(CCCN2c3ccccc3Sc3ccc(Cl)cc32)CC1
[10]
  Potency: 16.9 µM (active)
[2]
  Potency: 29.8 µM (active)
[13]
  outcome: inactive
[17]
  outcome: inactive
[14]
  outcome: inactive
[18]
  outcome: inactive
[15]
  outcome: inactive
[16]
  outcome: inactive
[4]
  Potency: 26.6 µM (active)
[11]
  Potency: inactive
[5]
  Potency: 29.8 µM (active)
[6]
  Potency: 29.8 µM (active)
[7]
  Potency: inactive
[19]
  Potency: inactive

## O=C(CCCN1CC=C(n2c(=O)[nH]c3ccccc32)CC1)c1ccc(F)cc1
[1]
  Potency: inactive
[2]
  Potency: inactive
[3]
  Potency: inactive
[4]
  Potency: 33.5 µM (active)
[11]
  Potency: inactive
[5]
  Potency: inactive
[12]
  Potency: inactive
[7]
  Potency: inactive
[8]
  Potency: inactive
